MITF inhib: MITF inhibition. inhibition, % (concentration not given with the values). TRPM1 promoter luciferase, luminescence, 24 h. hit rate 0.28% among 37,000. AID 2240; in the data active = inhibition above about 85%; inconclusive = no clear call, values can overlap the other calls; inactive = below about 68%;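 also: human melanocyte line stably carrying TRPM1 promoter luciferase reporter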
PD-1 reversal: activators reversing PD-1 mediated T-cell inhibition. primary human CD4 T cells, PD-L1 beads, CellTiter-Glo 96 h. activation, % (concentration not given with the values). 29,000 tested, under 10 active; call rule not given here
NOMO-1 viab: STK33 inhibitor candidate reducing NOMO-1 cell viability; NOMO-1 AML viability, CellTiter-Glo luminescence, 72 h; AID 2330; hit rate 7.5% among 37,000; inhibition, % (test concentration not listed); in the data active = inhibition above about 80%; inconclusive = no clear call, values can overlap the other calls
Shh pathway inh: Sonic Hedgehog pathway inhibition; Shh-LIGHT2 Gli-luciferase reporter, 30 h; inhibition, % (concentration not given with the values); hit rate 2.1% among 22,000; AID 2313;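 active = mean inhibition across valid replicates above about 65%, limit read from the data; inconclusive = mean under the limit, yet half or more replicates past it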;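 also: pathway switched on by Shh-conditioned medium diluted 1 in 25 in low serum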
Large screens that a line does not name were inactive; ! = not confirmed by another sample. This is a sample that favours compounds with a hit; in the whole collection about 8.1% have one here.

COc1ccc(NC(=O)Nc2ccc3c(c2)CC(=O)N([C@H](C)CO)C[C@@H](C)[C@@H](CN(C)Cc2ccc(C(=O)Nc4ccccc4N)cc2)O3)cc1	NOMO-1 viab 90 (no result: Shh pathway inh)
C[C@@H]1CN([C@H](C)CO)C(=O)Cc2cc(N(C)C)ccc2O[C@@H]1CN(C)Cc1ccc(Oc2ccccc2)cc1	NOMO-1 viab 117.7
C[C@@H]1CN([C@H](C)CO)C(=O)Cc2cc(NS(=O)(=O)c3ccc(Cl)cc3)ccc2O[C@H]1CN(C)Cc1ccc(Oc2ccccc2)cc1	NOMO-1 viab 112.0
COc1ccc(C(=O)Nc2ccccc2C(=O)N2CCN(CCO)CC2)cc1	none (no result: Shh pathway inh)
O=C(CC1c2ccccc2Oc2ccccc21)Nc1ccc(Cc2ccncc2)cc1	NOMO-1 viab 135 (no result: Shh pathway inh)
COc1ccc(C(C)NC(=O)c2cc(-c3ccccn3)nc3ccc(Cl)cc23)cc1OC (centres undefined)	none (no result: PD-1 reversal, Shh pathway inh)
COc1ccc(S(=O)(=O)Nc2ccc3c(c2)CC(=O)N([C@@H](C)CO)C[C@@H](C)[C@@H](CN(C)CC2CC2)O3)cc1	none (no result: Shh pathway inh)
C[C@H](CO)N1C[C@H](C)[C@H](CN(C)Cc2ccc(C(=O)Nc3ccccc3N)cc2)Oc2c(NC(=O)Nc3ccc(F)cc3)cccc2C1=O	NOMO-1 viab 97 (no result: Shh pathway inh)
COc1ccc2nc(SCC(=O)Nc3ccc(F)c(Cl)c3)[nH]c2c1	none (no result: PD-1 reversal, Shh pathway inh)
C[C@@H]1CCCCO[C@H](CN(C)Cc2ccc3c(c2)OCO3)[C@@H](C)CN([C@H](C)CO)C(=O)c2cc(NS(=O)(=O)c3ccc(Cl)cc3)ccc2O1	NOMO-1 viab 87
COc1ccc(NC(=O)Nc2ccc3c(c2)CC(=O)N([C@H](C)CO)C[C@H](C)[C@H](CN(C)Cc2ccc(C(=O)Nc4ccccc4N)cc2)O3)cc1	NOMO-1 viab 127 (no result: Shh pathway inh)
O=C(COc1ccc(Cl)cc1Br)Nc1ccccc1C(=O)NC1CCCCC1	none (no result: Shh pathway inh)
COc1cccc(C(=O)NC(c2ccc(C)cc2)c2cc(Cl)c3cccnc3c2O)c1 (centres undefined)	NOMO-1 viab 121 (no result: Shh pathway inh)
COc1cccc(C(=O)NC(c2ccc([N+](=O)[O-])cc2)c2c(O)ccc3ccccc23)c1 (centres undefined)	NOMO-1 viab 113.8 (no result: PD-1 reversal, Shh pathway inh)
O=C(CCCOc1ccc(Cl)cc1Cl)Nc1ccc2c(c1)OCCO2	none
COc1ccc(CCC(=O)CCc2ccc(OC)cc2)cc1	none
C[C@H](CO)N1C[C@H](C)[C@H](CN(C)Cc2ccc(Oc3ccccc3)cc2)Oc2ccc(NS(=O)(=O)c3ccc(Cl)cc3)cc2CC1=O	NOMO-1 viab 116.4
Cn1c(SCC(=O)Nc2cc(C(F)(F)F)ccc2Cl)nnc1-c1ccc(Br)cc1	none (no result: Shh pathway inh)
CCOC(=O)N1CCc2c(sc3ncn(Cc4ccc(Cl)cc4)c(=O)c23)C1	Shh pathway inh 95
C[C@@H]1CN([C@@H](C)CO)C(=O)Cc2cc(NC(=O)Nc3ccc(C(F)(F)F)cc3)ccc2O[C@@H]1CN(C)S(=O)(=O)c1ccccc1	NOMO-1 viab 112
COc1ccc(S(=O)(=O)Nc2cccc3c2O[C@@H](CN(C)CC2CCCCC2)[C@H](C)CN([C@@H](C)CO)C3=O)cc1	none
COc1c(C=O)c(O)cc2c1C(=O)c1ccccc1C2=O	NOMO-1 viab 96
COc1c(OC/C=C(\C)CC2C=C(C)C(=O)O2)ccc2ccc(=O)oc12 (centres undefined)	none
COc1ccc2c(c1)CCC1C2CCC2(C)C1C[C@@H](O)C2O (some centres undefined)	none (no result: PD-1 reversal)
COc1ccc(CN(C)C[C@@H]2Oc3ccc(NC(=O)Nc4ccccc4)cc3CC(=O)N([C@@H](C)CO)C[C@@H]2C)cc1	none (no result: Shh pathway inh)
CC(C)NC(=O)N(C)C[C@H]1Oc2c(NC(=O)Nc3ccc(C(F)(F)F)cc3)cccc2C(=O)N([C@@H](C)CO)C[C@H]1C	NOMO-1 viab 121
C[C@@H]1CCCCO[C@H](CN(C)S(=O)(=O)c2ccc(Cl)cc2)[C@@H](C)CN([C@H](C)CO)C(=O)c2cc(NS(=O)(=O)c3ccc(Cl)cc3)ccc2O1	none (no result: PD-1 reversal)
CS(=O)(=O)N(CC(=O)Nc1ccccc1-c1ccccc1)c1cccc(C(F)(F)F)c1	none (no result: Shh pathway inh)
Cc1cccc(N=Cc2c(O)n(-c3ccccc3)c(=O)c3ccccc23)c1	NOMO-1 viab 90.9
Cc1ccc(C2C(C(=O)c3sc(-c4ccccc4)nc3C)C(=O)C(=O)N2CCN(C)C)o1 (centres undefined)	none (no result: Shh pathway inh)
Cc1ccc(S(=O)(=O)c2nc(-c3ccccc3)oc2NCCN2CCOCC2)cc1	none (no result: PD-1 reversal, Shh pathway inh)
COc1ccc(CCn2c(C)cc(O)cc2=O)cc1OC	none (no result: Shh pathway inh)
COc1ccc(C)cc1S(=O)(=O)N(C)CC(=O)Nc1cccc([N+](=O)[O-])c1	none (no result: Shh pathway inh)
C[C@@H]1CN([C@H](C)CO)C(=O)c2cc(NC(=O)Nc3ccc4c(c3)OCO4)ccc2O[C@@H]1CN(C)S(=O)(=O)c1ccc(F)cc1	NOMO-1 viab 95.0 (no result: Shh pathway inh)
O=C(CCn1cnc2ccccc2c1=O)Nc1ccc(F)c(C(F)(F)F)c1	none (no result: Shh pathway inh)
Cc1ccc2nc(-c3ccc(NC(=O)CSc4ncn[nH]4)cc3)sc2c1	none (no result: Shh pathway inh)
CCOc1ccccc1NC(=O)CSc1cc(C)c2cccc(C)c2n1	none (no result: Shh pathway inh)
Cc1cc(OCC(=O)Nc2ccccc2C(=O)N2CCCCC2)c(C)cc1Br	none (no result: PD-1 reversal, Shh pathway inh)
C[C@@H]1CN([C@@H](C)CO)C(=O)c2cc(NS(=O)(=O)c3ccc(Cl)cc3)ccc2O[C@@H]1CN(C)Cc1ccc(Cl)c(Cl)c1	NOMO-1 viab 116
C=C1C(=O)O[C@@H]2/C=C(/CO[C@@H]3O[C@H](CO)[C@@H](O)[C@H](O)[C@H]3O)CC/C=C(/C=O)C[C@H](O)[C@@H]12	none
C[C@H](CO)N1C[C@H](C)[C@H](CN(C)Cc2ccc(Cl)c(Cl)c2)Oc2ccc(NC(=O)Nc3ccc4c(c3)OCO4)cc2C1=O	NOMO-1 viab 88
CSc1sc(C(=O)Sc2ccccc2)cc1S(=O)(=O)C(C)C	NOMO-1 viab 106
C[C@@H]1CN([C@@H](C)CO)C(=O)Cc2cc(NC(=O)Nc3ccc(C(F)(F)F)cc3)ccc2O[C@@H]1CN(C)Cc1ccc(Cl)c(Cl)c1	NOMO-1 viab 115
C[C@H](CO)N1C[C@H](C)[C@H](CN(C)Cc2ccc(Oc3ccccc3)cc2)Oc2c(NC(=O)Nc3ccc(C(F)(F)F)cc3)cccc2C1=O	NOMO-1 viab 117
C[C@@H]1CN([C@H](C)CO)C(=O)c2cc(NC(=O)CCCCCC(=O)Nc3ccccc3N)ccc2O[C@H]1CN(C)Cc1ccc(-c2ccccc2)cc1	none (no result: Shh pathway inh)
C[C@H](CO)N1C[C@H](C)[C@H](CN(C)Cc2ccc(C(F)(F)F)cc2)Oc2ccc(NC(=O)Nc3ccc(C(F)(F)F)cc3)cc2CC1=O	NOMO-1 viab 129
O=C(CC1c2ccccc2Oc2ccccc21)Nc1ccccc1C(=O)N1CCCCC1	none (no result: Shh pathway inh)
C[C@H](CO)N1C[C@H](C)[C@@H](CN(C)Cc2ccncc2)Oc2c(NC(=O)CCCCCC(=O)Nc3ccccc3N)cccc2C1=O	none (no result: Shh pathway inh)
C[C@@H]1CN([C@@H](C)CO)C(=O)Cc2cc(NC(=O)NC3CCCCC3)ccc2O[C@@H]1CN(C)C(=O)Nc1ccc(C(F)(F)F)cc1	none
C[C@@H]1CCCCO[C@@H](CN(C)Cc2ccc(C(=O)Nc3ccccc3N)cc2)[C@@H](C)CN([C@H](C)CO)C(=O)c2cc(NC(=O)C3CCCCC3)ccc2O1	NOMO-1 viab 123 (no result: Shh pathway inh)
C[C@H]1CN([C@@H](C)CO)C(=O)Cc2cc(NC(=O)Nc3ccc(C(F)(F)F)cc3)ccc2O[C@@H]1CN(C)S(=O)(=O)c1ccccc1	none (no result: Shh pathway inh)
COc1cc(C)c2c(c1)CCC1C2CCC2(C)C(O)CCC12 (centres undefined)	NOMO-1 viab 91, Shh pathway inh inconclusive

Assay outcomes (PubChem)
